{
  "source": "the supplement of paper PMC7156485",
  "note": "± gives the standard deviation of the averaged measurements.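 Note: TDF denotes transformed human dermal fibroblasts of mesenchymal origin.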",
  "data": [
    {"test_system": "HCC1569", "test": "cell number relative to DMSO (% of DMSO); higher = more cells (less growth inhibition / toxicity)", "settings": "concentration: 10 µM; 24 h", "in_short": "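After 24 h at 37 °C with compounds at 10 µM, in triplicate, HCC1569 and TDF cells were fixed with 3.7% formaldehyde. Immunostaining used a rabbit anti-H1.0 antibody and an AlexaFluor 647 secondary, with DAPI, and six fields per well were imaged at ×10. H1.0 nuclear intensity or cell number is presented as percent of the plate control, from the median of replicates, with HCC1569 values smoothed for positional effects.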", "values": [
      {"compound": "CCc1nc(-c2cccc(C)c2)c(-c2ccnc(NC(=O)c3ccccc3)c2)s1", "cell number": 88.3},
      {"compound": "CC1(C)C=Cc2c(ccc3c2OC[C@@H](c2ccc(O)cc2O)C3)O1", "cell number": 99.4},
      {"compound": "O=C(Nc1ccccc1)c1cc([N+](=O)[O-])ccc1Cl", "cell number": 98.3},
      {"compound": "COC1C=COC2(C)Oc3c(C)c(O)c4c(O)c(cc([O-])c4c3C2=O)NC(=O)C(C)=CC=CC(C)C(O)C(C)C(O)C(C)C(OC(C)=O)C1C.[Na+]", "note": "(centres undefined)", "cell number": 103},
      {"compound": "CC1=C(CC(=O)O)c2cc(F)ccc2C1=Cc1ccc(S(C)(=O)=O)cc1", "note": "[Sulindac sulfone]", "cell number": 104},
      {"compound": "COc1ccc2c(c1)c(CC(=O)O)c(C)n2Cc1ccc(F)cc1", "note": "[1-(4-Fluorobenzyl)-5-methoxy-2-methylindole-3-acetic acid]", "cell number": 101},
      {"compound": "CCC1C(=O)OCC1Cc1cncn1C.O=[N+]([O-])O", "note": "(centres undefined) [Pilocarpine nitrate]", "cell number": 98},
      {"compound": "CN(C)CCCOC1C(C(O)CO)OC2OC(C)(C)OC21.Cl", "note": "(centres undefined) [Amiprilose hydrochloride]", "cell number": 101},
      {"compound": "O=C(O)CCCc1c[nH]c2ccccc12", "note": "[Indole-3-butyric acid]", "cell number": 104},
      {"compound": "C=C1CCC(O)CC1=CC=C1CCCC2(C)C1CCC2C(C)CCCC(C)(C)O", "note": "(centres undefined) [Calcifediol]", "cell number": 97.4},
      {"compound": "CNC(=O)c1ccccc1Sc1ccc2c(C=Cc3ccccn3)n[nH]c2c1", "note": "[Axitinib]", "cell number": 67.8},
      {"compound": "O=C1CC(c2ccc(O)c(O)c2)Oc2cc(OC3OC(CO)C(O)C(O)C3O)cc(O)c21", "note": "(centres undefined) [Eriodictyol-7-O-glucoside]", "cell number": 101},
      {"compound": "OC1CCN2Cc3ccccc3N=C12", "note": "(centres undefined) [Vasicine]", "cell number": 102},
      {"compound": "O=C1NC(=O)c2c1c(-c1ccccc1)cc1[nH]c3ccc(O)cc3c21", "cell number": 59.9},
      {"compound": "CCCCCCCCC=CCCCCCCCCCCCCCC(=O)O", "note": "[15(Z)-Tetracosenoic acid]", "cell number": 103},
      {"compound": "CC1=NS(=O)(=O)c2cc(Cl)ccc2N1", "note": "[Diazoxide]", "cell number": "101.1 ± 0.59"},
      {"compound": "O=C1Cc2c([nH]c3ccc(Br)cc23)-c2ccccc2N1", "note": "[Kenpaulone]", "cell number": 73.4},
      {"compound": "CC(C)(C)C1(O)CCN2CC3c4ccccc4CCc4cccc(c43)C2C1.Cl", "note": "(single isomer, unassigned; (+)) [(+)-Butaclamol hydrochloride]", "cell number": 54},
      {"compound": "Cc1cc(C)c(C=C2C(=O)Nc3ccccc32)[nH]1", "note": "[VEGF Receptor 2 Kinase Inhibitor III]", "cell number": 100},
      {"compound": "NC(N)=NCc1cccc(I)c1.NC(N)=NCc1cccc(I)c1.O=S(=O)(O)O", "note": "[m-Iodobenzylguanidine hemisulfate]", "cell number": 109},
      {"compound": "CCCCCCCCCCOCCC(=O)O", "note": "[4-Oxatetradecanoic acid]", "cell number": 102},
      {"compound": "O=C(CCCc1ccc(-c2ccccc2F)cc1)Nc1ccc(O)cc1", "note": "[MK2a Inhibitor]", "cell number": 79},
      {"compound": "CCCOc1ccc(C=C2SC(=O)NC2=O)cc1", "note": "[PIM1/2 Kinase Inhibitor VI]", "cell number": 106},
      {"compound": "C=C1C(=O)OC2C1CCC(=C)C1CCC(=C)C12", "note": "(centres undefined) [Dehydrocostus lactone]", "cell number": 83.9},
      {"compound": "NC(=O)C(=O)[O-].[Na+]", "note": "[Sodium Oxamate]", "cell number": 102},
      {"compound": "CCCC1=C(c2ccc(O)cc2)N(c2ccc(O)cc2)NC1=C1C=CC(=O)C=C1", "note": "[1,3,5-tris(4-hydroxyphenyl)-4-propyl-1H-pyrazole]", "cell number": 98.3},
      {"compound": "C=CC1CN2CCC1CC2C(O)c1ccnc2ccc(OC)cc12.Cl.O.O", "note": "(centres undefined)", "cell number": "99.036 ± 0.095"},
      {"compound": "CCCCCCCCCCCCCCCCCCOCC(COP(=O)([O-])OCC[N+](C)(C)C)OC(C)=O", "note": "(centres undefined)", "cell number": 98.8},
      {"compound": "COc1cc(C(=O)NS(=O)(=O)c2ccccc2C)ccc1Cc1cn(C)c2ccc(NC(=O)OC3CCCC3)cc12", "note": "[Zafirlukast]", "cell number": 101},
      {"compound": "OC1(c2ccc(Cl)cc2)CCN(Cc2c[nH]c3ccccc23)CC1", "cell number": 94.6},
      {"compound": "O=C1CC(c2ccc(O)cc2)Oc2cc(O)cc(O)c21", "note": "(centres undefined) [Naringenin]", "cell number": 99.9},
      {"compound": "CC(=O)N1CCN(C(=O)/C=C/c2ccc(Sc3ccccc3C(C)C)c([N+](=O)[O-])c2)CC1", "cell number": 82.5},
      {"compound": "Br.CN1CCc2c(cc(O)c(O)c2Cl)C(c2cccc(Cl)c2)C1", "note": "(centres undefined)", "cell number": 89.6},
      {"compound": "CC(=O)O.CN=C(N)NCCCC(N)C(=O)O", "note": "[NG-Monomethyl-L-arginine acetate]", "cell number": 100}
    ]}
  ]
}
